Screening data: PubChem, National Center for Advancing Translational Sciences (NCATS)
This is a sample that favours compounds with a hit; in the whole collection about 6.9% have one here.
MCF10A rerep = A quantitative high throughput screen for small molecules that induce DNA re-replication in MCF 10a normal breast cells; MCF 10A DNA re-replication, Hoechst nuclear intensity, 48 h; actives 2.9% (n = 350,000); Potency, µM (titrated, usually from 46.1 µM), for inactives: at the highest dose activity, positive = re-replication, usual class: activators; AID 624296, 2012; further: potency means the concentration at half of the fitted maximal effect; % of control where 0% means no effect; nearly all actives have a fitted effect of over 50% in size
SW480 rerep = A quantitative high throughput screen for small molecules that induce DNA re-replication in SW480 colon adenocarcinoma cells; SW480 DNA re-replication, Hoechst DNA content imaging, 48 h; Potency, µM (highest dose often 46.1 µM), for the others: top-dose re-replication activation, hits mostly activators; actives 1.8% (n = 340,000); AID 624297, 2012; further: potency means the concentration at half of the fitted maximal effect; % of control where 0% means no effect; nearly all actives have a fitted effect of over 55% in size
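Readout is total intensity of Hoechst-stained nuclei, excited at 405 nm and collected at 500-530 nm. Compound treatment lasted 48 hr at 37 C in 5% CO2 before staining.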
IL-1B inflam inh = qHTS for Inhibitors of Inflammasome Signaling: IL-1-beta AlphaLISA Primary Screen; THP-1 LPS/ATP IL-1B secretion, AlphaLISA, 16 h; active compounds read low; activity change, % at 57.5 µM; actives 4.7% (n = 360,000); AID 743279, 2014; in the data active means activity change below about -50%; inconclusive means mostly about -30% to -49%; further: on the % scale 0 is the no-effect control and ±100 the full control effect
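Secreted IL-1B measured by AlphaLISA bead assay after 16 h compound exposure of THP-1 cells; compounds (final up to 57.5 uM) added 1 h before LPS (250 ng/mL) and ATP (1.25 mM) stimulation; lower signal means less secretion.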
Vif-A3G inh = qHTS for Inhibitors of Vif-A3G Interactions: qHTS; HeLa A3G-eYFP + Vif (tagged APOBEC3G with the HIV-1 protein that degrades it), YFP fluorescence, overnight; Potency, µM (series often up to 46.1 µM), without a hit: top-dose activity, negative = active, actives largely listed as inhibitors; actives 0.076% (n = 410,000); further: potency means the concentration at half of the fitted maximal effect; on the % scale 0 is the no-effect control and ±100 the full control effect; nearly all actives have a fitted effect of over 60% in size
Target sequence (Q9HC16 whole entry, looked up): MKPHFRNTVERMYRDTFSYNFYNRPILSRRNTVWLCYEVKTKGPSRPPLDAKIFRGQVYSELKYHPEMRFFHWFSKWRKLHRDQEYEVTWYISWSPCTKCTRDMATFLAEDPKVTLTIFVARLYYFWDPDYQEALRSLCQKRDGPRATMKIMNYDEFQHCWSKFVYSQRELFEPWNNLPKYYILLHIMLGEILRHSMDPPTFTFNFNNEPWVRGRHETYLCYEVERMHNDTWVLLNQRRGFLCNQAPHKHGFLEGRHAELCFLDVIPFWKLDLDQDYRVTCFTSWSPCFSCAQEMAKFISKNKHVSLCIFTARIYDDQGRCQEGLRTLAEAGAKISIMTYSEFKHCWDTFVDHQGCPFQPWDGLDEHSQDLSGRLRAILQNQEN
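Read-out is eYFP fluorescence (Ex 488/Em 500-530) from Vif-expressing HeLa A3G-eYFP cells; more signal means A3G escaped Vif-mediated degradation. Cells plated overnight, compound pinned in, incubated overnight at 37 deg C.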
Vif-APOBEC3F blk = qHTS for Inhibitors of Vif-A3F Interactions: qHTS; HeLa A3F-eYFP + Vif (tagged APOBEC3F with the HIV-1 protein that degrades it), YFP fluorescence increase; Potency, µM (titrated, usually from 46.1 µM), for the others: at the highest dose activity, negative = active; AID 602313, 2012; actives 0.2% (n = 390,000); further: potency means the concentration at half of the fitted maximal effect; % of control where 0% means no effect; nearly all actives have a fitted effect of over 65% in size
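HeLa cells stably expressing A3F-eYFP plus Vif, plated and incubated overnight at 37 deg C, then exposed to compounds overnight at 37 deg C. Blocked degradation read as raised yellow fluorescence (Ex 488/Em 500-530).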
Giardia killer = Small Molecules that selectively kill Giardia lamblia: qHTS; actives 0.15% (n = 340,000); AID 540267, 2011; activity change, % at 7.66 µM, hits read low; Giardia lamblia trophozoite viability; in the data active means activity change below about -80%; inconclusive means between about -30% and that limit;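 further: parasites exposed to compound for two days anaerobically before the ATP read; on the % scale 0 is the no-effect control and ±100 the full control effect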
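Giardia lamblia trophozoites (100 cells/well) were incubated with compounds for 48 h at 37 deg C under anaerobic conditions. Viability was read as ATP content by one-step luminescence after 15-30 min at room temperature.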
The depositor's hits bear a star. Unless noted, the call rests on the fitted dose curve; in most records, active means well fitted curve in the direction sought with a large enough effect; inconclusive means small, poorly fitted or top-dose-only effect, or another doubt; inactive means no such curve, though single readings can be large; an effect the other way counts as inactive or inconclusive.

What do the screens show for `CC(C)CCNC(=O)C1CCCN(S(=O)(=O)c2ccc3c(c2)CC(C)N3C(=O)C2CC2)C1` (stereo not given)?
MCF10A rerep: -2%; SW480 rerep: inconclusive; IL-1B inflam inh: -55*; Vif-A3G inh: 1%; Vif-APOBEC3F blk: 1%; Giardia killer: -4

Results for CCC(Sc1nc2cc(OC)c(OC)cc2c(=O)n1Cc1ccco1)C(=O)NCCOC (stereo not given) ?
MCF10A rerep: 0%; SW480 rerep: -13%; IL-1B inflam inh: 91; Vif-A3G inh: 2%; Vif-APOBEC3F blk: 0%; Giardia killer: -6

What do the screens show for `CC1(C)CC(=O)C2=C(C1)N(c1ccc(F)cc1)C(N)=C(C#N)C2c1cccs1` (stereo not given)?
MCF10A rerep: 18µM*; SW480 rerep: inconclusive; IL-1B inflam inh: -8; Vif-A3G inh: -1%; Vif-APOBEC3F blk: -11%; Giardia killer: 7

What do the screens show for `COc1cccc(CNC(=O)CCc2nnc3n(CC(C)C)c(=O)c4ccccc4n23)c1`?
Vif-A3G inh: 3%; Vif-APOBEC3F blk: 8%

Results for C#CCOCCOCCOCCNc1nc(N2CCN(C(=O)CCCCCCCCCCNC(=O)Cn3cc(CCCCCN)nn3)CC2)nc(N2CCN(C(=O)CCCCCCCCCCNC(=O)[C@@H](CCSC)n3cc(CCO)nn3)CC2)n1 ?
MCF10A rerep: inconclusive; SW480 rerep: -14%; IL-1B inflam inh: -60*; Vif-A3G inh: inconclusive; Vif-APOBEC3F blk: 8%; Giardia killer: 5

How did COc1cc(CNC2CCCC2)cc(Cl)c1OCc1ccccc1F do in these assays?
MCF10A rerep: 2%; SW480 rerep: -6%; IL-1B inflam inh: -76*; Vif-A3G inh: -3%; Vif-APOBEC3F blk: -5%; Giardia killer: 6

How did CCOC(=O)[C@H]1[C@H]2COc3ccc(OC)cc3[C@@H]2N2C(=O)c3ccccc3NC(=O)[C@@]12C do in these assays?
MCF10A rerep: inconclusive; SW480 rerep: 10%; IL-1B inflam inh: -1; Vif-A3G inh: -6%; Vif-APOBEC3F blk: -1%; Giardia killer: 5

How did CC(C)(C)c1ccc(/C=C(\c2nc3ccccc3[nH]2)S(=O)(=O)c2ccccc2)cc1 do in these assays?
MCF10A rerep: 5.2µM*; SW480 rerep: 8.2µM*; IL-1B inflam inh: -96*; Vif-A3G inh: inconclusive; Vif-APOBEC3F blk: -1%; Giardia killer: 4

How did Cc1ccc(CCNC(=O)Cn2ncc3c([nH]c4ccc(C)cc43)c2=O)cc1 do in these assays?
Vif-A3G inh: 2%; Vif-APOBEC3F blk: 0%

How did Cc1ccc(NC(=S)N/N=C/c2c(C)[nH]c3ccccc23)cc1 do in these assays?
MCF10A rerep: 18µM*; SW480 rerep: inconclusive; IL-1B inflam inh: -1; Vif-A3G inh: -9%; Vif-APOBEC3F blk: inconclusive; Giardia killer: -2

Results for Cc1ccccc1CN(C)CC(=O)Nc1c(C)cccc1C(C)C ?
MCF10A rerep: 2%; SW480 rerep: 1%; IL-1B inflam inh: -86*; Vif-A3G inh: 4%; Vif-APOBEC3F blk: 7%; Giardia killer: 6

How did NC(N)=N/N=C/c1ccc(Cl)c(Cl)c1 do in these assays?
MCF10A rerep: inconclusive; SW480 rerep: inconclusive; IL-1B inflam inh: -97*; Vif-A3G inh: 0%; Vif-APOBEC3F blk: 11%; Giardia killer: -8

Results for CCCC(=O)NC(=S)Nc1cccc2c(O)cccc12 ?
MCF10A rerep: -5%; SW480 rerep: inconclusive; IL-1B inflam inh: 5; Vif-A3G inh: -8%; Vif-APOBEC3F blk: 0%; Giardia killer: -16

How did CC(C(=O)c1ccccc1)[n+]1ccc(Cl)c2ccc(Cl)cc21 (stereo not given) do in these assays?
Vif-A3G inh: -6%

Results for CCCCc1c(-c2ccccc2OC)ncn1CCc1ccccc1Cl ?
IL-1B inflam inh: -62*

How did COc1cc(/C=C2\SC(=O)NC2=O)ccc1Oc1ccc([N+](=O)[O-])cc1[N+](=O)[O-] do in these assays?
MCF10A rerep: 21µM*; SW480 rerep: 21%; IL-1B inflam inh: 0; Vif-A3G inh: -11%; Vif-APOBEC3F blk: -3%; Giardia killer: -19

What do the screens show for `CC(=Nc1ccccc1)C1=C(O)C(Cc2ccc(O)cc2)NC1=O` (stereo not given)?
MCF10A rerep: 0.46µM*; SW480 rerep: 0.13µM*; IL-1B inflam inh: 31; Vif-A3G inh: -38%; Vif-APOBEC3F blk: 7%; Giardia killer: -9

How did O=c1oc2c(CN3CCCCC3)c(O)ccc2cc1-c1nc2ccccc2[nH]1 do in these assays?
MCF10A rerep: 27%; SW480 rerep: 17%; IL-1B inflam inh: 52; Vif-A3G inh: -6%; Vif-APOBEC3F blk: 4%; Giardia killer: 3

How did CCc1ccc(-n2nnc(-c3nc(-c4cccs4)no3)c2N)cc1 do in these assays?
Vif-A3G inh: 2%; Vif-APOBEC3F blk: 1%

How did O=C(NC(Cc1c[nH]c2ccccc12)C(=O)Nc1ccc(OC(F)(F)F)cc1)c1cccs1 (stereo not given) do in these assays?
MCF10A rerep: inconclusive; SW480 rerep: inconclusive; IL-1B inflam inh: -68*; Vif-A3G inh: -7%; Vif-APOBEC3F blk: -14%; Giardia killer: 9

What do the screens show for `O=C(Nc1cccnc1)c1ccc(S(=O)(=O)c2ccc(Cl)cc2)cc1`?
MCF10A rerep: -15%; SW480 rerep: -5%; IL-1B inflam inh: -66*; Vif-A3G inh: 1%; Vif-APOBEC3F blk: 1%; Giardia killer: 12

What do the screens show for `Cc1cccc2sc(N(CCN(C)C)C(=O)C3CCN(S(=O)(=O)c4cccs4)CC3)nc12`?
MCF10A rerep: 9%; SW480 rerep: 2%; IL-1B inflam inh: -61*; Vif-A3G inh: 3%; Vif-APOBEC3F blk: -9%; Giardia killer: 2

What do the screens show for `Cc1nn(-c2ccccc2)c2c1N(CC(=O)N1CCN(c3cccc(Cl)c3)CC1)C(=O)CS2`?
Vif-A3G inh: 5%; Vif-APOBEC3F blk: 1%

How did O=C(NCCN1CCN(c2cccc(Cl)c2)CC1)c1ccc(CSc2nc3ccncc3[nH]2)cc1 do in these assays?
MCF10A rerep: 18µM*; SW480 rerep: 16%; IL-1B inflam inh: -63*; Vif-A3G inh: 0%; Vif-APOBEC3F blk: 3%; Giardia killer: -3

What do the screens show for `CN(C(=O)COC(=O)c1ccc2c(=O)n3c(nc2c1)CCC3)C1CCS(=O)(=O)C1` (stereo not given)?
MCF10A rerep: 2%; SW480 rerep: -10%; IL-1B inflam inh: -70*; Vif-A3G inh: -4%; Vif-APOBEC3F blk: 0%; Giardia killer: 2
